Assay results taken from the supplement of paper PMC3545927.
Some of the results follow. The true hit rate is not given.

Target: furin, P09958
Assay: furin cleavage Z-score vs untreated control; higher = more cleavage, active = 3.5 or more, inactive = 1 or less, 8 variable residues between constant flanks
Experimental: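 Multiplexed peptide-cDNA fusion cleavage assay. 8-mer variable peptides flanked by constant Cys-Ala (N-term) and Ala-Gly-Asn-Ala-Ser-Ala-Ser-Ala (C-term) and conjugated to a cDNA oligonucleotide were bead-immobilised via the N-terminus. They were treated with purified furin at a 1:10 enzyme:substrate ratio in 50 mM HEPES pH 7.5, 1 mM CaCl2, 100 mM NaCl for 7.5, 15 or 30 min. Released cDNA was counted by next-generation sequencing, and log counts versus no-furin controls were lowess-adjusted and converted to robust Z-scores.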

Sequence of furin, P09958 (P09958 whole entry): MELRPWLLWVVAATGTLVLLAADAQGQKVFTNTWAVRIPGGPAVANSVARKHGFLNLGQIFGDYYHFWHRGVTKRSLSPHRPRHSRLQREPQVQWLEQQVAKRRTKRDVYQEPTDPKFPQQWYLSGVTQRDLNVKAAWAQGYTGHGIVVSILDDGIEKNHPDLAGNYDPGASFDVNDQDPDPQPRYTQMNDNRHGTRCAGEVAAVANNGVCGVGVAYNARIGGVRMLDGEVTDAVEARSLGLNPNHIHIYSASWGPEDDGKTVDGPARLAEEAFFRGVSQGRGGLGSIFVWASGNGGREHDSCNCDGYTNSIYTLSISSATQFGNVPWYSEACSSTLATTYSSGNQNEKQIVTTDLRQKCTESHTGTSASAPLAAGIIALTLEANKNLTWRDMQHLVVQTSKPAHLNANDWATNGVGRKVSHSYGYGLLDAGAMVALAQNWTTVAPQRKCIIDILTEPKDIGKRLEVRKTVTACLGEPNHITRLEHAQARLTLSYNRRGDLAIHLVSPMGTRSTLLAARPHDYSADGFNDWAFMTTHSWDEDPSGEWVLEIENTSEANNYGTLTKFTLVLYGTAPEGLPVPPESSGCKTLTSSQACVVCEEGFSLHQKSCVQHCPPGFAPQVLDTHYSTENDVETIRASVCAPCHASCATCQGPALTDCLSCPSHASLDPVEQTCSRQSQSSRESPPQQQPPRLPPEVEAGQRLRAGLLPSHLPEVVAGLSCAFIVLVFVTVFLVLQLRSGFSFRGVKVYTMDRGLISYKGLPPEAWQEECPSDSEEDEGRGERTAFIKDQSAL

Row | Sequence | furin cleavage Z-score (7.5 min) | furin cleavage Z-score (15 min) | furin cleavage Z-score (30 min)
1 | CASTGCSAHLAGNASASA [HC2516] | -1.2 (inactive) | 0.402 (inactive) | -0.12 (inactive)
2 | CATNLRIKRDAGNASASA [FS-568] | 14.5 (active) | 15.3 (active) | 10.7 (active)
3 | CAFNLRMKRDAGNASASA [FS-525] | 14.3 (active) | 12.3 (active) | 10.8 (active)
4 | CAVREVPCHRAGNASASA [HC2430] | -1.53 (inactive) | -1.03 (inactive) | -0.128 (inactive)
5 | CARPGRRVCAAGNASASA [FS-3259] | -0.847 (inactive) | -1.4 (inactive) | -1.34 (inactive)
6 | CAKPGRRGRAAGNASASA [FS-452] | 6.38 (active) | 5.76 (active) | 4.89 (active)
7 | CAKRWRRGRAAGNASASA [FS-1596] | 6.85 (active) | 6.38 (active) | 4.94 (active)
8 | CARPGRRGRPAGNASASA [FS-492] | -0.496 (inactive) | -1.23 (inactive) | -0.0754 (inactive)
9 | CAPEMEECSQAGNASASA [HC1799] | 0.387 (inactive) | 0.44 (inactive) | 0.854 (inactive)
10 | CARERRDAGRAGNASASA [FS-2137] | 9.55 (active) | 10.7 (active) | 9.14 (active)
11 | CARERRDSGVAGNASASA [FS-2486] | -0.528 (inactive) | -0.224 (inactive) | 0.24 (inactive)
12 | CARERRRAAKAGNASASA [FS-2550] | 0.778 (inactive) | 0.314 (inactive) | 1.46
13 | CARNVRFSDEAGNASASA [FS-2223] | 0.545 (inactive) | -0.141 (inactive) | -1.68 (inactive)
14 | CARERREVVRAGNASASA [FU3] | 10.2 (active) | 11.3 (active) | 10.9 (active)
15 | CARERRWDRGAGNASASA [FS-2010] | -1.3 (inactive) | -0.408 (inactive) | 1.72
16 | CARYKRKMTQAGNASASA [FS-1979] | -0.853 (inactive) | -0.612 (inactive) | -0.101 (inactive)
17 | CARYKRKSDEAGNASASA [FS-3177] | 5.32 (active) | 5.6 (active) | 5.8 (active)
18 | CARYKKAVFRAGNASASA [FS-3135] | 2 | 0.2 (inactive) | 2.99
19 | CARYKRMVERAGNASASA [FS-2537] | 7.23 (active) | 7.48 (active) | 6.63 (active)
20 | CATTPCSGTWAGNASASA [HC1918] | 0.438 (inactive) | 1.03 | 0.941 (inactive)
21 | CAAEEYVEIRAGNASASA [HC1204] | -0.657 (inactive) | 2 | -1.07 (inactive)
22 | CAQIVGGVYLAGNASASA [HC175] | -0.135 (inactive) | -2.24 (inactive) | -1.9 (inactive)

Row | Sequence | furin cleavage Z-score (7.5 min) | furin cleavage Z-score (15 min) | furin cleavage Z-score (30 min)
23 | CAVVRCSMSYAGNASASA [HC2033] | 1.28 | 0.684 (inactive) | -0.612 (inactive)
24 | CARENRSLFTAGNASASA [FS-2009] | 0.285 (inactive) | -0.333 (inactive) | -1.13 (inactive)
25 | CARERRNAIRAGNASASA [FS-3219] | 3.48 | 4.37 (active) | 4.64 (active)
26 | CARERRRLMSAGNASASA [FS-2660] | -1.21 (inactive) | -0.546 (inactive) | 0.262 (inactive)
27 | CARERRGPATAGNASASA [FS-2487] | -1.34 (inactive) | 0.671 (inactive) | -0.709 (inactive)
28 | CARERRDVQRAGNASASA [FS-1696] | 10.6 (active) | 13.2 (active) | 9.38 (active)
29 | CARERRDLFTAGNASASA [FS-2659] | 5.35 (active) | 8.1 (active) | 7.97 (active)
30 | CARYKRAGESAGNASASA [FS-2472] | 8.25 (active) | 10.6 (active) | 7.78 (active)
31 | CARERRTLSVAGNASASA [FS-2661] | 0.891 (inactive) | 2.33 | 3.01
32 | CARERRADHVAGNASASA [FS-2330] | 1.39 | 0.278 (inactive) | 2.34
33 | CAAGCAWYELAGNASASA [HC922] | -0.796 (inactive) | -1.42 (inactive) | -1.58 (inactive)
34 | CAKEMEECSQAGNASASA [HC1794] | 0.752 (inactive) | 0.717 (inactive) | 0.689 (inactive)
35 | CAEVPCHRPLAGNASASA [HC2405] | 0.138 (inactive) | -0.494 (inactive) | 0.866 (inactive)
36 | CAREQRDICEAGNASASA [FS-2658] | 0.169 (inactive) | 0.317 (inactive) | 0.297 (inactive)
37 | CAREQRDVERAGNASASA [FS-2485] | 1.98 | 3.86 (active) | 2.52
38 | CAREQRSNGLAGNASASA [FS-3245] | -0.772 (inactive) | 0.724 (inactive) | 1.43
39 | CASIERVKRQAGNASASA [FS-961] | 10.9 (active) | 11.9 (active) | 7.3 (active)
40 | CASVERIKRQAGNASASA [FS-303] | 12.4 (active) | 11.8 (active) | 10.6 (active)
41 | CAKVIDTLTCAGNASASA [HC221] | -1.35 (inactive) | -0.249 (inactive) | -0.555 (inactive)
42 | CAKVIRHKRQAGNASASA [FS-681] | 12.7 (active) | 12.4 (active) | 9.91 (active)
43 | CAKVTFDRLQAGNASASA [HC1396] | -1.13 (inactive) | -0.299 (inactive) | -2.04 (inactive)
